Experimental data reported in the supplement of paper PMC10849652.
About 7,900 targets were measured; listed, in parts, are those with a hit and a random draw of the rest. About 0.6% of all pairs of compound and target were hits. A number with no mark means an inactive call.

Legend:
Assay in all cases: log2 fold change, soluble protein after heating vs DMSO (PISA); higher = thermal stabilisation; K562 cells, 10 uM, 30 min; active = over 0.2 and 3.5 SD of the protein, either way, in both replicates (recomputed)
[1] = compound: Cc1ccc(NC(=O)c2ccc(CN3CC[C@H](N(C)C)C3)c(C(F)(F)F)c2)cc1Nc1nccc(-c2cncnc2)n1 [bafetinib]
Method in brief: (§1)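 Quantification of soluble protein used TMTpro 16plex LC-MS/MS, with channel sums equalised. Samples were the supernatant after 21,000xg for 90 min of pooled aliquots from K562 cells (2×10^6 cells/mL) treated with 10 μM compound for 30 min, heated for 3 min over 48°C-58°C, and extracted in PBS with 0.5% NP-40 at 4°C. Values, from duplicates, describe thermal stability against control samples on a log2 fold-change scale.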

[2] = compound: Cc1cccc(CC(=O)N2CCc3c2ccc(-c2cn(C)c4ncnc(N)c24)c3F)n1
Method in brief: as §1

[3] = compound: Cc1cn(-c2cc(NC(=O)c3ccc(C)c(Nc4nccc(-c5cccnc5)n4)c3)cc(C(F)(F)F)c2)cn1 [nilotinib]
Method in brief: as §1

[4] = compound: Cc1nc(Nc2n[nH]c3c2CN(C(=O)N[C@H](CN(C)C)c2ccccc2)C3(C)C)c2sccc2n1
Method in brief: as §1

[5] = compound: Cc1nc(Nc2ncc(C(=O)Nc3c(C)cccc3Cl)s2)cc(N2CCN(CCO)CC2)n1 [dasatinib]
Method in brief: as §1

[6] = compound: Cc1ncc(-c2ccnc(Nc3ccc(S(C)(=O)=O)cc3)n2)n1C(C)C
Method in brief: as §1

[7] = compound: Cn1cc(-c2ccc3c(c2)CCN3C(=O)Cc2cccc(C(F)(F)F)c2)c2c(N)ncnc21
Method in brief: as §1

[8] = compound: Cn1cc(-c2ccc3nnc(C(F)(F)c4ccc5ncccc5c4)n3n2)cn1
Method in brief: as §1

[9] = compound: Cn1cncc1[C@@](N)(c1ccc(Cl)cc1)c1ccc2c(c1)c(-c1cccc(Cl)c1)cc(=O)n2C [tipifarnib]
Method in brief: as §1

[10] = compound: FC(F)(F)c1ccc(/C=C/c2nc(COc3ccc(CCCCn4ccnn4)cc3)co2)cc1 [mubritinib]
Method in brief: as §1

[11] = compound: NC(=O)Nc1cc(-c2cccc(F)c2)sc1C(=O)N[C@H]1CCCNC1
Method in brief: as §1

[12] = compound: NC(=O)c1cnc(N[C@@H]2CCCC[C@@H]2N)nc1Nc1cccc(-n2nccn2)c1
Method in brief: as §1

[13] = compound: NC1(c2ccc(-c3nc4ccn5c(=O)[nH]nc5c4cc3-c3ccccc3)cc2)CCC1
Method in brief: as §1

[14] = compound: NCC(=O)Nc1ccc(-n2nc(C(F)(F)F)cc2-c2ccc3c(ccc4ccccc43)c2)cc1
Method in brief: as §1

[15] = compound: Nc1ccccc1NC(=O)c1ccc(CNC(=O)OCc2cccnc2)cc1 [entinostat]
Method in brief: as §1

[16] = compound: O=C(CCCCCCC(=O)Nc1ccccc1)NO [vorinostat]
Method in brief: as §1

[17] = compound: O=C(CCCCCCNC(=O)c1cnc(N(c2ccccc2)c2ccccc2Cl)nc1)NO [citarinostat]
Method in brief: as §1

[18] = compound: O=C(O)c1ccc2c(c1)nc(Nc1cccc(Cl)c1)c1ccncc12 [silmitasertib]
Method in brief: as §1

[19] = compound: O=C1NC(=O)C(c2cnc3ccccn23)=C1c1cn2c3c(cc(F)cc13)CN(C(=O)N1CCCCC1)CC2
Method in brief: as §1

[20] = compound: c1cc(OCCN2CCCCC2)cc(-c2n[nH]c3ccc(-c4nnc[nH]4)cc23)c1
Method in brief: as §1

Sequence of UniProt Q8NCC3 (Q8NCC3 whole entry, looked up): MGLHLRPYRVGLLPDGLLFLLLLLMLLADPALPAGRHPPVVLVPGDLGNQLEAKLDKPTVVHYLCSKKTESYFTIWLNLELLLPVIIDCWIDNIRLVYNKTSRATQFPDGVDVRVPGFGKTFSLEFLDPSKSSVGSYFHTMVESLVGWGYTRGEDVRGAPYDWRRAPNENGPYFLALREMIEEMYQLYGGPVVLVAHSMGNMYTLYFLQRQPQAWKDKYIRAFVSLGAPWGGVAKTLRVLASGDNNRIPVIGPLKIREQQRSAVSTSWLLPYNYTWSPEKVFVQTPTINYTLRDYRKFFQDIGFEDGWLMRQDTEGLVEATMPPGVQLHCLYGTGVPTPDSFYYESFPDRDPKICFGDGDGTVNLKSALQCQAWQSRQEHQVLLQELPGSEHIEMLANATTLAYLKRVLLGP
Sequence of UniProt Q9Y3E5 (Q9Y3E5 whole entry, looked up): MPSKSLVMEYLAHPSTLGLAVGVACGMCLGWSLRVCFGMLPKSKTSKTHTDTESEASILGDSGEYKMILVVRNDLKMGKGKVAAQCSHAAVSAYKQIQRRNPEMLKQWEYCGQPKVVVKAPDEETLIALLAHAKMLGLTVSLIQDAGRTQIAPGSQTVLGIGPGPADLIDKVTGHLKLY
Sequence of UniProt Q15185 (Q15185 whole entry, looked up): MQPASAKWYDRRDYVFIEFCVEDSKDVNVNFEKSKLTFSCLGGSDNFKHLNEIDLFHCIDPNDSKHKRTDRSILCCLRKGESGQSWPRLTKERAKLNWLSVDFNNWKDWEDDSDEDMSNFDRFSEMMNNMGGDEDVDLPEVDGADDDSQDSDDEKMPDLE
Sequence of UniProt O00408 (O00408 whole entry, looked up): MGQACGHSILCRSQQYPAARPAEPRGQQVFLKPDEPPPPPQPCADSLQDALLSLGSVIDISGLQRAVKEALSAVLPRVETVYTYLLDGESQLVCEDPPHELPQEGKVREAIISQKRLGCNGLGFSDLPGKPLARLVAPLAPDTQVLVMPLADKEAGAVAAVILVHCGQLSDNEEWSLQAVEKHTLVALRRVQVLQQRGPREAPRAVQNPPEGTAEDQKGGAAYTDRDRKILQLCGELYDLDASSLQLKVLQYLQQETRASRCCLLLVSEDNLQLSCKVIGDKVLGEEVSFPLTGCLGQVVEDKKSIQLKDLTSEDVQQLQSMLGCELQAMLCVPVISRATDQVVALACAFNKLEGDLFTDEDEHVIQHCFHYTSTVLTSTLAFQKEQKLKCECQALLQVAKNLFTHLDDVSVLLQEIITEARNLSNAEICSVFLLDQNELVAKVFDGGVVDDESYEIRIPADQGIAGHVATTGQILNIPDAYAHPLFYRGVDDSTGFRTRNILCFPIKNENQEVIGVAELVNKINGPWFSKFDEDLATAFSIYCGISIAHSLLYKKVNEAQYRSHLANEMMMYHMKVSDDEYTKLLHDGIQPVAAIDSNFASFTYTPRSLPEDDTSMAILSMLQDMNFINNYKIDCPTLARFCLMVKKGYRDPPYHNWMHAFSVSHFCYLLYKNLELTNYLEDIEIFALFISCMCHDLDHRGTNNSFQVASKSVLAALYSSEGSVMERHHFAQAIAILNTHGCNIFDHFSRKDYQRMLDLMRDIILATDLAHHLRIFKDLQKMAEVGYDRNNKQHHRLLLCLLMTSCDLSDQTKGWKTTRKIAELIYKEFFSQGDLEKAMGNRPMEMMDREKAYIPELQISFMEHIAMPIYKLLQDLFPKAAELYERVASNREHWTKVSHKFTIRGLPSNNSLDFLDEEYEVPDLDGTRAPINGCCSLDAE
Sequence of UniProt Q5MIZ7 (Q5MIZ7 whole entry, looked up): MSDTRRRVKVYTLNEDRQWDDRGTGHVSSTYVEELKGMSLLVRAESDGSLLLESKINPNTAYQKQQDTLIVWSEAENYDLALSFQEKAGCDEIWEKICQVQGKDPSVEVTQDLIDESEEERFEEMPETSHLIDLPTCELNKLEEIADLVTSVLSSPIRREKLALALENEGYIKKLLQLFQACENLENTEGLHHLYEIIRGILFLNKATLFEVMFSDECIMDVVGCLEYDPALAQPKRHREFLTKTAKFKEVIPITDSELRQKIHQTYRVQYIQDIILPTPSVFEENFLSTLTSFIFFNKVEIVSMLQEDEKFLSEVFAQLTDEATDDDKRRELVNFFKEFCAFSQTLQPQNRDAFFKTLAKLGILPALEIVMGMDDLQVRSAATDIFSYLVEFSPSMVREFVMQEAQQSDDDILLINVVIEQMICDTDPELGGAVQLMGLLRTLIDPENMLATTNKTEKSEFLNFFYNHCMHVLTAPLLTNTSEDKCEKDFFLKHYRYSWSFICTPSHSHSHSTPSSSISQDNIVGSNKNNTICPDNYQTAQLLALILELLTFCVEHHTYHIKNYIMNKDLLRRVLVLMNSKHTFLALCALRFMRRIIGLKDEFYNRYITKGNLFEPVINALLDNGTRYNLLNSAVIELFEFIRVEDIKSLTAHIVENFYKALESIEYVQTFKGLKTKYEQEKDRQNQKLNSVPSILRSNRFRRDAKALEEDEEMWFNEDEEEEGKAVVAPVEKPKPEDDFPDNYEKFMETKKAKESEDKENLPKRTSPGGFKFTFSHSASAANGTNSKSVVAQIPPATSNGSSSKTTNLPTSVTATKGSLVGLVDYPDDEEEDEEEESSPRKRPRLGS
Sequence of UniProt Q9P2B2 (Q9P2B2 whole entry, looked up): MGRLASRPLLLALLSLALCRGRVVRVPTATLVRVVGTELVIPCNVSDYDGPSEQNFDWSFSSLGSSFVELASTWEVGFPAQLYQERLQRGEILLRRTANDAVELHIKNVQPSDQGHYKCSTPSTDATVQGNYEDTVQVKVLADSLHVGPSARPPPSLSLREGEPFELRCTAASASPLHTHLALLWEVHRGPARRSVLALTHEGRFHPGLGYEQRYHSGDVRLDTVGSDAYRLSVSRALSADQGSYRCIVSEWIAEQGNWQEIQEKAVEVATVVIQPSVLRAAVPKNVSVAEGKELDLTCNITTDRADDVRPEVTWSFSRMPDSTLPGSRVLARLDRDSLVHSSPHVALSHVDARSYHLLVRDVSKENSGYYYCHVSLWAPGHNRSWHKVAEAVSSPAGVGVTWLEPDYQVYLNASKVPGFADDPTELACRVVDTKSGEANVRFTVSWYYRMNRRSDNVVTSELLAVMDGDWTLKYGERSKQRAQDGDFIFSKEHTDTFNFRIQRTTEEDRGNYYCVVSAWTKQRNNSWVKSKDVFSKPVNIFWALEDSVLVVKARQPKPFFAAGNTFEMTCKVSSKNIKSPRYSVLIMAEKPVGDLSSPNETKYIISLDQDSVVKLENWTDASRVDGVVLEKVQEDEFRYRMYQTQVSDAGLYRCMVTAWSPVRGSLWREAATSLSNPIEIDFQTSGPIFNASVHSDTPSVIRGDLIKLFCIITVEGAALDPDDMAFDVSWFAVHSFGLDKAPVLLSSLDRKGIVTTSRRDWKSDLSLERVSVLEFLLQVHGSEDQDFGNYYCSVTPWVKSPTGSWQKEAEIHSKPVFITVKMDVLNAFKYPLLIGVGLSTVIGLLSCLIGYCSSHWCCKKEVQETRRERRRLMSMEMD
Sequence of UniProt Q00577 (Q00577 whole entry, looked up): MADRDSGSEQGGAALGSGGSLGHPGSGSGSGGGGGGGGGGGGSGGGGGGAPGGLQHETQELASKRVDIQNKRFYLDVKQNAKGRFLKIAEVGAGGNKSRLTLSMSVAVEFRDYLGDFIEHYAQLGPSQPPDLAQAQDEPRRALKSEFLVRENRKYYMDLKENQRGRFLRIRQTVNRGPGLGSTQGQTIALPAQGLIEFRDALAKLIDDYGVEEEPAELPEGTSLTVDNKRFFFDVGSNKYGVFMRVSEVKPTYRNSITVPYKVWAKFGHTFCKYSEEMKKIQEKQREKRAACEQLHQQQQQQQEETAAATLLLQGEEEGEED
Sequence of UniProt O15305 (O15305 whole entry, looked up): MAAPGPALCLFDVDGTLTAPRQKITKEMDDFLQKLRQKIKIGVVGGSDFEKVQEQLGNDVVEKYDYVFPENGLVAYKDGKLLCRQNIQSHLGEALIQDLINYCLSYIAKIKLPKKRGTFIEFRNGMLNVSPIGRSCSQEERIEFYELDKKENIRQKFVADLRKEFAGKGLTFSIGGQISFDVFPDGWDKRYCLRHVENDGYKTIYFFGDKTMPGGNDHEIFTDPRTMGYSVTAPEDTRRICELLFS
Sequence of UniProt Q14181 (Q14181 whole entry, looked up): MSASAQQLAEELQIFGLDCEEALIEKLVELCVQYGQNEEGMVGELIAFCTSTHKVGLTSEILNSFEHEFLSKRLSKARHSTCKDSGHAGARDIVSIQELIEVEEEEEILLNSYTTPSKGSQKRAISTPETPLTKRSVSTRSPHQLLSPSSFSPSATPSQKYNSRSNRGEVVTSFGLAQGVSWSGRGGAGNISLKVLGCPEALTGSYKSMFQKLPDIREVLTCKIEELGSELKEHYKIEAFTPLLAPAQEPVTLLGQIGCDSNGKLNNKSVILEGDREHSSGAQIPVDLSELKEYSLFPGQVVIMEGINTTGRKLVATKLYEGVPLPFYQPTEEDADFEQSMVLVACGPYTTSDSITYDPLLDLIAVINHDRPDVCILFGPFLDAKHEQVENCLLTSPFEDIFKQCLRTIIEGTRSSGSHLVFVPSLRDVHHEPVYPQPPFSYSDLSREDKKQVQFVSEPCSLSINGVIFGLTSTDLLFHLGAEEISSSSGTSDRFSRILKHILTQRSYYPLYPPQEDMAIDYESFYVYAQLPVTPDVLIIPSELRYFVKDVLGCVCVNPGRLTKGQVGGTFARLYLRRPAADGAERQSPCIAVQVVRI
Sequence of UniProt Q9NR22 (Q9NR22 whole entry, looked up): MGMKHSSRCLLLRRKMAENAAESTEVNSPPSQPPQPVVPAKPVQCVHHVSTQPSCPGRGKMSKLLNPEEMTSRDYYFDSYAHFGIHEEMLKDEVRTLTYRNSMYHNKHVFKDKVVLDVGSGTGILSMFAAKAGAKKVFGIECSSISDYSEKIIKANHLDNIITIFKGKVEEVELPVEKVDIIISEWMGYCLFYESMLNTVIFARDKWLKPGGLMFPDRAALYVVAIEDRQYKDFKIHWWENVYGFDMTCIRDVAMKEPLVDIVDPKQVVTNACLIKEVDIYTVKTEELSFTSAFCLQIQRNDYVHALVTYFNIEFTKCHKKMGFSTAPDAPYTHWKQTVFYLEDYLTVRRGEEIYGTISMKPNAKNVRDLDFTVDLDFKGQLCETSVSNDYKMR

Target | log2 fold change [1] | log2 fold change [2] | log2 fold change [3] | log2 fold change [4] | log2 fold change [5] | log2 fold change [6] | log2 fold change [7] | log2 fold change [8] | log2 fold change [9] | log2 fold change [10] | log2 fold change [11] | log2 fold change [12] | log2 fold change [13] | log2 fold change [14] | log2 fold change [15] | log2 fold change [16] | log2 fold change [17] | log2 fold change [18] | log2 fold change [19] | log2 fold change [20]
PMM2 (UniProt O15305) | -0.098 | 0.003 | -0.291 (active) | -0.054 | -0.018 | -0.015 | 0.035 | 0.013 | 0.018 | 0.028 | 0.022 | 0.01 | 0.016 | -0.024 | -0.004 | 0.007 | 0.024 | -0.001 | -0.05 | -0.02
PRMT8 (UniProt Q9NR22) | 0.002 | 0.032 | -0.036 | 0.048 | -0.064 | 0.02 | 0.064 | -0.066 | -0.136 | 0.035 | 0.403 (active) | -0.149 | -0.118 | -0.054 | 0.21 | 0.029 | -0.031 | -0.039 | -0.057 | -0.006
PDE2A (UniProt O00408) | 0.021 | -0.02 | 0.023 | 0.016 | -0.103 | -0.012 | 0.063 | -0.03 | -0.031 | -0.051 | 0.035 | -0.008 | -0.018 | -0.033 | -0.082 | 0.118 | -0.032 | 0.035 | -0.052 | 0.018
PLA2G15 (UniProt Q8NCC3) | -0.175 | 0.05 | -0.001 | -0.025 | -0.036 | -0.028 | 0.002 | 0.09 | 0.084 | -0.05 | 0.06 | -0.042 | -0.023 | 0.001 | 0.056 | 0.073 | 0.279 (active) | 0.076 | -0.074 | -0.008
PTGES3 (UniProt Q15185) | -0.05 | 0.028 | -0.044 | -0.089 | -0.142 | -0.042 | 0.034 | 0.039 | -0.119 | -0.091 | -0.043 | -0.006 | -0.123 | 0.017 | 0.075 | 0.002 | 0.111 | -0.002 | -0.142 | 0.054
PTRH2 (UniProt Q9Y3E5) | -0.022 | 0.017 | 0.039 | -0.011 | -0.004 | 0.046 | 0.044 | -0.019 | 0.042 | -0.009 | -0.061 | 0.018 | -0.001 | 0.004 | -0.016 | -0.002 | 0.047 | 0.007 | -0.089 | 0.005
PURA (UniProt Q00577) | 0.108 | -0.089 | 0.06 | 0.105 | 0.335 | 0.017 | -0.382 | -0.12 | 0.207 | -0.06 | 0.015 | 0.105 | 0.377 | 0.036 | -0.085 | -0.079 | -0.141 | 0.248 | 0.185 | -0.114
PAK4 (UniProt O96013) | -0.072 | 0.011 | -0.016 | 0.352 (active) | -0.068 | 0.01 | 0.04 | 0.007 | 0.015 | -0.092 | 0.048 | 0.388 (active) | 0.015 | -0.038 | -0.083 | 0.01 | 0.003 | 0.041 | 0.017 | -0.039
POLA2 (UniProt Q14181) | -0.038 | 0.058 | -0.036 | -0.072 | -0.101 | -0.02 | 0.022 | 0.001 | -0.04 | 0.041 | -0.102 | -0.115 | -0.129 | -0.133 | -0.014 | 0.072 | 0.054 | 0.058 | -0.054 | -0.026
PPP2R5C isoform 4 (UniProt Q13362) | -0.032 | -0.019 | -0.05 | -0.025 | -0.058 | -0.008 | 0.037 | 0.052 | -0.093 | 0.095 | -0.035 | 0.079 | -0.064 | -0.065 | 0.012 | -0.033 | 0.055 | -0.015 | -0.022 | 0.058
PPP2R5C isoform 5 (UniProt Q13362) | -0.024 | 0.005 | -0.168 | -0.026 | -0.227 | 0.026 | 0.031 | -0.06 | -0.099 | 0.042 | 0.003 | 0.011 | -0.134 | -0.027 | 0.018 | -0.044 | 0.169 | -0.005 | -0.053 | -0.01
PTGFRN (UniProt Q9P2B2) | -0.061 | -0.04 | 0.087 | 0.024 | 0.046 | 0.048 | 0.038 | 0.009 | 0.032 | 0.065 | -0.115 | 0.083 | 0.013 | 0.014 | -0.071 | -0.055 | 0.021 | -0.006 | -0.007 | -0.104
PDE4DIP isoform 4 (UniProt Q5VU43) | 0.022 | -0.071 | -0.054 | -0.113 | 0.037 | -0.027 | 0.021 | 0.021 | 0.038 | 0.022 | 0.113 | -0.006 | 0.009 | 0.011 | 0.015 | -0.025 | 0.018 | -0.041 | -0.03 | -0.039
PRKACB isoform 2 (UniProt P22694) | -0.06 | 0.04 | -0.021 | 0.647 (active) | -0.021 | -0.037 | -0.013 | -0.004 | -0.144 | 0.051 | 0.078 | -0.11 | -0.173 | -0.02 | 0.001 | 0.04 | 0.015 | -0.002 | -0.119 | -0.065
PPP4R3B (UniProt Q5MIZ7) | -0.054 | 0.116 | -0.032 | -0.006 | -0.03 | -0.013 | 0.037 | 0.054 | -0.041 | 0.006 | -0.068 | -0.082 | -0.069 | -0.079 | 0.047 | 0.089 | 0.086 | 0.077 | -0.1 | 0.087
PSMC3 (UniProt P17980) | 0.072 | -0.033 | -0.004 | 0.059 | 0.016 | -0.017 | -0.1 | -0.005 | 0.124 | -0.016 | 0.014 | -0.011 | 0.046 | 0.078 | -0.024 | -0.017 | -0.053 | -0.018 | 0.049 | -0.092
